Source: the supplement of paper PMC10849652
Of roughly 7,900 targets only a part is listed; those with a hit were picked by preference. About 0.6% of all pairs of compound and target were hits.

Key:
Assay in all cases: log2 fold change, soluble protein after heating vs DMSO (PISA); higher = thermal stabilisation; K562 cells, 10 uM, 30 min; active = over 0.2 and 3.5 SD of the protein, either way, in both replicates (recomputed)
IRAK-1-4 Inhibitor I = compound: C1COCCN1CCN2C3=CC=CC=C3N=C2NC(=O)C4=CC(=CC=C4)[N+](=O)[O-] [IRAK-1-4 Inhibitor I]
In short: (§1)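 Soluble protein was quantified by TMTpro 16plex LC-MS/MS after channel sums were equalised. It was obtained as the supernatant after 21,000xg for 90 min from pooled aliquots of K562 cells (2×10^6 cells/mL, 10 μM compound, 30 min) heated for 3 min across 48°C-58°C and extracted in PBS with 0.5% NP-40 at 4°C. Thermal stability values are relative to control samples and come from duplicates. They are given as log2 fold changes.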

ibrutinib = compound: C=CC(=O)N1CCC[C@@H](n2nc(-c3ccc(Oc4ccccc4)cc3)c3c(N)ncnc32)C1 [ibrutinib]
In short: as §1

[1] = compound: CC(=O)c1cnc2ccc(-c3cc(Cl)c(O)c(Cl)c3)nc2c1N[C@H]1CC[C@H](CN(C)C)CC1
In short: as §1

ralimetinib = compound: CC(C)(C)Cn1c(N)nc2ccc(-c3[nH]c(C(C)(C)C)nc3-c3ccc(F)cc3)nc21 [ralimetinib]
In short: as §1

[2] = compound: CC(C)(O)CC(=O)NCCn1ccc2ncnc(Nc3ccc(Oc4cccc(C(F)(F)F)c4)c(Cl)c3)c21
In short: as §1

[3] = compound: CC(C)C1=C2N=C(C=C(N2N=C1)NCC3=CC=CC=C3)NCCCCCCN
In short: as §1

[4] = compound: CC(C)C[C@@H](C=O)NC(=O)[C@H](CC(C)C)NC(=O)[C@H](CC(C)C)NC(=O)OCc1ccccc1
In short: as §1

pinometostat = compound: CC(C)N(C[C@H]1O[C@@H](n2cnc3c(N)ncnc32)[C@H](O)[C@@H]1O)[C@H]1C[C@@H](CCc2nc3cc(C(C)(C)C)ccc3[nH]2)C1 [pinometostat]
In short: as §1

[5] = compound: CC1=C(C(CC(=O)N1)C2=CC=C(C=C2)C(F)(F)F)C(=O)NC3=C(C=C4C(=C3)C=NN4)F
In short: as §1

[6] = compound: CC1=C(C2=C(C=C1)C(=O)C3=CC=CC=C3N2CCCN)C
In short: as §1

Measured: log2 fold change

UQCR10 (UniProt Q9UDW1)
Chain of UniProt Q9UDW1 (Q9UDW1 whole entry, looked up): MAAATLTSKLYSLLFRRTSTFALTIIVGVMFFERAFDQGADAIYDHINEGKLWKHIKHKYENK
inactive: IRAK-1-4 Inhibitor I 0.036 | ibrutinib 0.019 | [1] -0.077 | ralimetinib -0.05 | [2] -0.056 | [3] 0.031 | [4] -0.127 | pinometostat -0.016 | [5] -0.008 | [6] 0.057

VPS11 (UniProt Q9H270)
inactive: IRAK-1-4 Inhibitor I 0.115 | ibrutinib -0.038 | [1] -0.032 | ralimetinib 0.038 | [2] -0.069 | [4] 0.062 | pinometostat 0.011 | [5] 0.016 | [6] 0.031
active: [3] -0.375

TMEM189-UBE2V1 (UniProt I3L0A0)
inactive: IRAK-1-4 Inhibitor I 0.048 | ibrutinib 0.022 | [1] -0.022 | ralimetinib 0.006 | [2] -0.024 | [3] 0.031 | [4] -0.028 | pinometostat -0.046 | [5] 0.03 | [6] 0.037

TTI2 (UniProt Q6NXR4)
inactive: IRAK-1-4 Inhibitor I -0.032 | ibrutinib -0.006 | [1] 0.005 | ralimetinib 0.033 | [2] -0.196 | [3] -0.079 | [4] 0.032 | pinometostat 0.016 | [5] -0.044 | [6] 0.033

TRAPPC13 isoform 5 (UniProt A5PLN9)
inactive: IRAK-1-4 Inhibitor I -0.06 | ibrutinib -0.047 | [1] -0.121 | ralimetinib -0.048 | [2] -0.093 | [3] -0.014 | [4] 0.026 | pinometostat 0.033 | [5] -0.06 | [6] -0.047

TXN2 (UniProt Q99757)
Chain of UniProt Q99757 (Q99757 whole entry, looked up): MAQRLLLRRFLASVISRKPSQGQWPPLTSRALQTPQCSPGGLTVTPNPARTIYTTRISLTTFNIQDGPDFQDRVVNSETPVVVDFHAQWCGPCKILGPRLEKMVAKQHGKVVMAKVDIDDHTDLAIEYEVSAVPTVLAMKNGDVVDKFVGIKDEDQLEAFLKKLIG
inactive: IRAK-1-4 Inhibitor I 0.081 | ibrutinib 0.021 | [1] 0.072 | ralimetinib -0.093 | [2] 0.079 | [3] 0.086 | [4] -0.029 | pinometostat -0.048 | [5] 0.086 | [6] 0.041

TSFM (UniProt P43897)
Chain of UniProt P43897 (P43897 whole entry, looked up): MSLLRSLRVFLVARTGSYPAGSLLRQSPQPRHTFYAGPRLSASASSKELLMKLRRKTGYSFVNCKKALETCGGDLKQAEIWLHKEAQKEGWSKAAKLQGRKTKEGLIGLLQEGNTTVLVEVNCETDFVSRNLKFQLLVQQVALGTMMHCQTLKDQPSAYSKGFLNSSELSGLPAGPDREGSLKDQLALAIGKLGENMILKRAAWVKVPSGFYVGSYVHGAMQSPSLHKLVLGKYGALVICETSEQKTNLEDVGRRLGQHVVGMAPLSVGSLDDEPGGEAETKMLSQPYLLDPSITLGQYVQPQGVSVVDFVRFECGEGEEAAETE
inactive: IRAK-1-4 Inhibitor I -0.065 | ibrutinib -0.134 | [1] -0.067 | ralimetinib 0.011 | [2] -0.254 | [3] 0.069 | [4] -0.058 | pinometostat -0.08 | [5] -0.066 | [6] 0.258

VTI1A (UniProt Q96AJ9)
inactive: IRAK-1-4 Inhibitor I 0.095 | ibrutinib 0.012 | [1] -0.009 | ralimetinib -0.111 | [2] 0.019 | [3] 0.005 | [4] 0.028 | pinometostat -0.016 | [5] 0.028 | [6] -0.01

UFL1 (UniProt O94874)
inactive: IRAK-1-4 Inhibitor I -0.048 | ibrutinib -0.037 | [1] -0.022 | ralimetinib 0.073 | [2] -0.055 | [3] -0.142 | [4] 0.015 | pinometostat 0.042 | [5] -0.017 | [6] 0.026

UCHL5 (UniProt Q9Y5K5)
inactive: IRAK-1-4 Inhibitor I -0.041 | ibrutinib -0.051 | [1] -0.012 | ralimetinib 0.03 | [2] -0.028 | [3] -0.161 | [4] 0.054 | pinometostat -0.004 | [5] -0.004 | [6] -0.018

XPOT (UniProt O43592)
inactive: IRAK-1-4 Inhibitor I -0.035 | ibrutinib -0.061 | [1] 0.064 | ralimetinib -0.079 | [2] -0.146 | [4] 0.053 | pinometostat 0.03 | [5] 0.001 | [6] 0.033
active: [3] -0.345

XPNPEP1 isoform 3 (UniProt Q9NQW7)
inactive: IRAK-1-4 Inhibitor I 0.07 | ibrutinib -0.002 | [1] -0.011 | ralimetinib -0.03 | [2] -0.016 | [3] -0.135 | [4] -0.073 | pinometostat -0.006 | [5] -0.014 | [6] 0.045

WARS2 (UniProt Q9UGM6)
inactive: IRAK-1-4 Inhibitor I -0.016 | ibrutinib -0.075 | [1] -0.031 | ralimetinib -0.017 | [2] -0.144 | [3] -0.204 | [4] 0.016 | pinometostat -0.053 | [5] -0.026 | [6] -0.004

UBC (UniProt P0CG48)
inactive: IRAK-1-4 Inhibitor I 0.022 | ibrutinib 0.027 | [1] 0.033 | ralimetinib -0.064 | [2] 0.008 | [3] 0.167 | pinometostat 0.042 | [5] -0.018
active: [4] 0.296 | [6] 0.281

UBAP1 isoform 4 (UniProt Q9NZ09)
Chain of UniProt Q9NZ09 (Q9NZ09 whole entry, looked up): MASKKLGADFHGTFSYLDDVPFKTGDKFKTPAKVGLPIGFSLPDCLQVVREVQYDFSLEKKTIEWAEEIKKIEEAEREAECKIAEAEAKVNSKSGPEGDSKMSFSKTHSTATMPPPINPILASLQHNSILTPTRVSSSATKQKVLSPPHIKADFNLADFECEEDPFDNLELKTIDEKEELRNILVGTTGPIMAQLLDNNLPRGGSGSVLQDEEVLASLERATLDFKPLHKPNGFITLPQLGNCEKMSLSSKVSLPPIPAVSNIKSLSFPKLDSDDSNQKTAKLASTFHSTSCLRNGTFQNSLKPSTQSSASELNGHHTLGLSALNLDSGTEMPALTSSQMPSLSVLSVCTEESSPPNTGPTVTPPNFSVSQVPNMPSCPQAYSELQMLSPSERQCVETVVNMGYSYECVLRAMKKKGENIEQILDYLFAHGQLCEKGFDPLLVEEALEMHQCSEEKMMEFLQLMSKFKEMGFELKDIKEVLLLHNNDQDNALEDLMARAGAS
inactive: IRAK-1-4 Inhibitor I -0.058 | ibrutinib 0.07 | [1] -0.001 | ralimetinib -0.024 | [2] -0.044 | [3] -0.087 | [4] 0.107 | pinometostat 0.018 | [5] 0.184 | [6] -0.112

TPR (UniProt P12270)
Chain of UniProt P12270 (P12270 whole entry, looked up): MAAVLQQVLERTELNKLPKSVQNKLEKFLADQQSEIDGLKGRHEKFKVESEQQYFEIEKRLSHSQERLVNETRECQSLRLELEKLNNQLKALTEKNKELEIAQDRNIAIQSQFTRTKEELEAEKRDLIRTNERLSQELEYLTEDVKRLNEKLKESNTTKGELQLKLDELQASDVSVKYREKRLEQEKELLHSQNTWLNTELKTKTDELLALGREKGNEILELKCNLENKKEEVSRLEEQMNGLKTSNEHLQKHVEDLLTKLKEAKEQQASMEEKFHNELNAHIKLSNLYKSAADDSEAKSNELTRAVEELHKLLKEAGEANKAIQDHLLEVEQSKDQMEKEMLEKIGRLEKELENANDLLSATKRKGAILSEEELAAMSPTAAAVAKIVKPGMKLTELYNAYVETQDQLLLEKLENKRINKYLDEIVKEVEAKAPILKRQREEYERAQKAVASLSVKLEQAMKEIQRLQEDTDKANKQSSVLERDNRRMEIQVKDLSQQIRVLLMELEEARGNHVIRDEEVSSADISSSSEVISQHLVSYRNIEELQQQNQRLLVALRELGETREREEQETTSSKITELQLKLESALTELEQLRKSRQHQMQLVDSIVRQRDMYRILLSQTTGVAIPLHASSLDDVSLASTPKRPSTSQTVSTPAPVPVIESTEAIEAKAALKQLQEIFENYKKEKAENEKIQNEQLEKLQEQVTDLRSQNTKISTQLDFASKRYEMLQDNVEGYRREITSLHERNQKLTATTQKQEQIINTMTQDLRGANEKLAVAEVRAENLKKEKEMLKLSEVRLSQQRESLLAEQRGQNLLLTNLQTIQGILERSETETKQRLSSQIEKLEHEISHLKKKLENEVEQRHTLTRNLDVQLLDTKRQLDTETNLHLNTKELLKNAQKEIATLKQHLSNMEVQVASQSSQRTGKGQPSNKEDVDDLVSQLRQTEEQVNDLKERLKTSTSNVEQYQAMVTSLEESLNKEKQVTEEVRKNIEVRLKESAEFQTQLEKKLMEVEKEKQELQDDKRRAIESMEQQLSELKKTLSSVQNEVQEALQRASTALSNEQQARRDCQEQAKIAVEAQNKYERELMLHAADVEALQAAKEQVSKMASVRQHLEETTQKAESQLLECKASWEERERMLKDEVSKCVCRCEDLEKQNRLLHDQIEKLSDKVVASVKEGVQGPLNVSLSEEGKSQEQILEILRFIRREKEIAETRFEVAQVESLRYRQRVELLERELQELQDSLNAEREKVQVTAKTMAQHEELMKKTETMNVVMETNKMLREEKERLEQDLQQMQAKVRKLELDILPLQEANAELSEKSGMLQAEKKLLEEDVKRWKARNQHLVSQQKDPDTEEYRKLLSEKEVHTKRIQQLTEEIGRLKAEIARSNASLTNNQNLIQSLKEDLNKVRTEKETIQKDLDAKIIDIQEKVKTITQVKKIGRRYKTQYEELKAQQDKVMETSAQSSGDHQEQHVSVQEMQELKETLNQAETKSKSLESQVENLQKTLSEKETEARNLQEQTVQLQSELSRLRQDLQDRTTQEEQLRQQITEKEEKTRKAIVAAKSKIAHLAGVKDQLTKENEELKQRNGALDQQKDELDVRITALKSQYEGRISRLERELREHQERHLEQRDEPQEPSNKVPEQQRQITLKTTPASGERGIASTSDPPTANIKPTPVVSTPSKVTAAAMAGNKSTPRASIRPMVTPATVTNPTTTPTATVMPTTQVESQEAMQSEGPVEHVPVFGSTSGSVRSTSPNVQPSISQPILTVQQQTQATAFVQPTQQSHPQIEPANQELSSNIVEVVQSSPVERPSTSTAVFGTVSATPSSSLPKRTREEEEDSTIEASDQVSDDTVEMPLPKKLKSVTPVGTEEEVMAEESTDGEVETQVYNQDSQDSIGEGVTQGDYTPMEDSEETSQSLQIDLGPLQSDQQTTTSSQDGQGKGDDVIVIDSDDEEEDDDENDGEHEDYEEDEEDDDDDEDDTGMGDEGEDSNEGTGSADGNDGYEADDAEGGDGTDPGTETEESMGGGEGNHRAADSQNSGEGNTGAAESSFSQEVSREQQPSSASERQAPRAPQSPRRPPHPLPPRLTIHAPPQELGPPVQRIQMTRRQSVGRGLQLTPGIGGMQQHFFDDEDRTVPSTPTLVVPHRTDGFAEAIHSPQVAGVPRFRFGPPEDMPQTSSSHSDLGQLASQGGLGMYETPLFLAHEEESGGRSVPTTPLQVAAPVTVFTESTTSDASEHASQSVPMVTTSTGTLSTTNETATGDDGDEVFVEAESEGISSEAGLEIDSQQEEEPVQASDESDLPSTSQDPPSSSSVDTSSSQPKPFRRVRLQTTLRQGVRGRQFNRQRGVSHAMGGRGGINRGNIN
inactive: IRAK-1-4 Inhibitor I 0.03 | ibrutinib -0.048 | [1] 0.247 | ralimetinib 0.058 | [2] 0.121 | [3] 0.091 | [4] 0.024 | pinometostat -0.001 | [5] -0.045 | [6] -0.122

VPS18 (UniProt Q9P253)
inactive: IRAK-1-4 Inhibitor I -0.02 | ibrutinib -0.029 | [1] -0.029 | ralimetinib -0.037 | [2] -0.024 | [3] -0.319 | [4] 0.053 | pinometostat 0.055 | [5] -0.019 | [6] 0.059

UBA6
inactive: IRAK-1-4 Inhibitor I -0.038 | ibrutinib -0.01 | [1] -0.009 | ralimetinib -0.002 | [2] -0.012 | [3] -0.044 | [4] -0.025 | pinometostat 0.004 | [5] -0.044 | [6] 0.106

UBE2E3 (UniProt Q969T4)
inactive: IRAK-1-4 Inhibitor I 0.106 | ibrutinib -0.059 | [1] -0.027 | ralimetinib 0.069 | [2] -0.046 | [3] -0.08 | [4] -0.039 | pinometostat 0.096 | [5] -0.019 | [6] 0.066

UTP14A (UniProt Q9BVJ6)
active: [6] -0.708
inactive: IRAK-1-4 Inhibitor I -0.13 | ibrutinib -0.026 | [1] 0.088 | ralimetinib 0.11 | [2] 0.007 | [3] -0.113 | [4] 0.154 | pinometostat 0.262 | [5] 0.065

UBE4A isoform 2 (UniProt Q14139)
inactive: IRAK-1-4 Inhibitor I -0.114 | ibrutinib -0.125 | [1] -0.017 | ralimetinib 0.02 | [2] -0.032 | [4] 0.096 | pinometostat 0.093 | [5] 0.098 | [6] 0.041
active: [3] -0.376

TMEM263 (UniProt Q8WUH6)
inactive: IRAK-1-4 Inhibitor I 0.083 | ibrutinib 0 | [1] 0.026 | ralimetinib -0.092 | [2] -0.303 | [4] 0.029 | pinometostat 0.001 | [5] 0.092 | [6] 0.037
active: [3] -1.03

WEE1 (UniProt P30291)
active: [1] -1.1
inactive: IRAK-1-4 Inhibitor I 0.025 | ibrutinib 0.013 | ralimetinib 0.037 | [2] -0.034 | [3] -0.019 | [4] 0.296 | pinometostat 0.066 | [5] 0.05 | [6] 0.263

WDR43 (UniProt Q15061)
inactive: IRAK-1-4 Inhibitor I 0.023 | ibrutinib 0.019 | [1] 0.012 | ralimetinib -0.088 | [2] -0.003 | [3] 0.199 | [4] -0.039 | pinometostat -0.035 | [5] 0.009
active: [6] 0.222

USP7 (UniProt Q93009)
inactive: IRAK-1-4 Inhibitor I -0.102 | ibrutinib -0.021 | [1] -0.078 | ralimetinib 0 | [2] -0.172 | [3] -0.198 | [4] 0.012 | pinometostat 0.024 | [5] 0 | [6] 0.17

VPS8 (UniProt Q8N3P4)
Chain of UniProt Q8N3P4 (Q8N3P4 whole entry, looked up): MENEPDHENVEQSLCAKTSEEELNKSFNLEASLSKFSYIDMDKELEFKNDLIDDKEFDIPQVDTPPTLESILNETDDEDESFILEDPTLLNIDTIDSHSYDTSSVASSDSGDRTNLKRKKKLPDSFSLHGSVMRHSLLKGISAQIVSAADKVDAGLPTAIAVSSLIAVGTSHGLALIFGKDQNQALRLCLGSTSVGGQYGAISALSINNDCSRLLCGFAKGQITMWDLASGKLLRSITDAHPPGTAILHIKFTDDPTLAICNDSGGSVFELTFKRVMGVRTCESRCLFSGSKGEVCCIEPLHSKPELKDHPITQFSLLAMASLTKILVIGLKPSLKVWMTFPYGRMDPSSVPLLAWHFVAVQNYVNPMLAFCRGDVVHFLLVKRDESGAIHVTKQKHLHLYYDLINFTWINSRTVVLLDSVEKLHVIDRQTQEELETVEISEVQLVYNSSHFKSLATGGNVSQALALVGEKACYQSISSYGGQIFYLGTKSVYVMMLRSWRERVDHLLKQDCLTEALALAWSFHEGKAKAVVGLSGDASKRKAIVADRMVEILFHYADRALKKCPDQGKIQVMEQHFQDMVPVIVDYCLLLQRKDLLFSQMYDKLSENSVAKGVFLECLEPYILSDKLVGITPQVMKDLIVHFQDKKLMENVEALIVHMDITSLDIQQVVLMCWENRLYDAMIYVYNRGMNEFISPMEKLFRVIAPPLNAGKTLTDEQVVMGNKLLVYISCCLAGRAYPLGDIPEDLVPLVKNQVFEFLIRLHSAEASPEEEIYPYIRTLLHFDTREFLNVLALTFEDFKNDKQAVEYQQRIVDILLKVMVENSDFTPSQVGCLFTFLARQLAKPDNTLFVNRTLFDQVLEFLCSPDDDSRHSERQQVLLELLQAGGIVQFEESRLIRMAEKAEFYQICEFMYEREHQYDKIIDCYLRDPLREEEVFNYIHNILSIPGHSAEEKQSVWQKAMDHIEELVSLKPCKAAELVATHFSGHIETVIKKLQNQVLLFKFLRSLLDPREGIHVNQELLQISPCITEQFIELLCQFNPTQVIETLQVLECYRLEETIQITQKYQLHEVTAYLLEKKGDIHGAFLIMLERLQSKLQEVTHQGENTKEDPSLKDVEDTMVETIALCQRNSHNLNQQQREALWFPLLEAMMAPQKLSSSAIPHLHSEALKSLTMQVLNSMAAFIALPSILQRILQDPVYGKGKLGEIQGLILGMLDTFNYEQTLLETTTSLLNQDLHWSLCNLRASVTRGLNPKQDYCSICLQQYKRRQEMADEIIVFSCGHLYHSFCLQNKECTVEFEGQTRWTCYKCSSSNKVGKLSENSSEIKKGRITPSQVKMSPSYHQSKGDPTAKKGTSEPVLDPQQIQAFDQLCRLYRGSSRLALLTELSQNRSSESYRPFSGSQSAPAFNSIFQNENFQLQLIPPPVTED
inactive: IRAK-1-4 Inhibitor I -0.085 | ibrutinib -0.117 | [1] -0.004 | ralimetinib 0.088 | [2] -0.079 | [3] -0.254 | [4] 0.052 | pinometostat 0.039 | [5] 0.026 | [6] 0.015

WNK1 isoform 7 (UniProt Q9H4A3)
active: [4] 0.476
inactive: IRAK-1-4 Inhibitor I 0.015 | ibrutinib 0.01 | [1] -0.213 | ralimetinib -0.045 | [2] 0.017 | [3] -0.005 | pinometostat 0.004 | [5] -0.011 | [6] 0.027

USP14 (UniProt P54578)
inactive: IRAK-1-4 Inhibitor I -0.013 | ibrutinib -0.045 | [1] -0.004 | ralimetinib 0.021 | [2] -0.028 | [3] -0.068 | [4] 0.044 | pinometostat -0.031 | [5] 0 | [6] 0.014

TRAPPC2L (UniProt Q9UL33)
Chain of UniProt Q9UL33 (Q9UL33 whole entry, looked up): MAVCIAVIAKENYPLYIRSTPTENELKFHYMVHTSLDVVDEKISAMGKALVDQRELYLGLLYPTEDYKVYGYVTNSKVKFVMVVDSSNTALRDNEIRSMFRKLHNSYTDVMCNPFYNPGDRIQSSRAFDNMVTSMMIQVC
inactive: IRAK-1-4 Inhibitor I -0.013 | ibrutinib 0.003 | [1] -0.004 | ralimetinib -0.125 | [2] -0.11 | [3] -0.083 | [4] 0.24 | pinometostat 0.001 | [5] 0.062 | [6] 0.014

XPO5 (UniProt Q9HAV4)
inactive: IRAK-1-4 Inhibitor I -0.004 | ibrutinib -0.027 | [1] 0.032 | ralimetinib 0.001 | [2] -0.141 | [3] -0.21 | [4] -0.021 | pinometostat -0.01 | [5] 0
active: [6] -0.204

UBE2J1 (UniProt Q9Y385)
inactive: IRAK-1-4 Inhibitor I -0.447 | ibrutinib 0.013 | [1] -0.077 | ralimetinib -0.02 | [2] -0.106 | [3] -0.284 | [4] 0.188 | pinometostat 0.096 | [5] 0.101 | [6] -0.047
